Test systems include SR leukemia; RPMI-8226 leukemia; OVCAR-8 ovarian; OVCAR-5 ovarian; OVCAR-4 ovarian; SK-OV-3 ovarian; IGROV1 ovarian; OVCAR-3 ovarian; HS 578T breast; NCI/ADR-RES ovarian; T-47D breast; BT-549 breast; MDA-MB-435 melanoma; SW-620 colon; MCF7 breast; HCT-116 colon; HCC-2998 colon; KM12 colon.
Experiment in all cases: NCI-60 one-dose screen, 48 h (100 = growth as untreated, 0 = no growth, -100 = all killed)
What all share (conditions): 10 µM unless noted

Compounds without any hit were thinned out: in the full panel of roughly 83,000, 20% have a hit.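 Growth was measured after 48 h exposure to one concentration of compound in 96-well plates. Values under 10 count as active.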 Values without a mark were called inactive. Active and inactive are the calls of the source.

Regarding `Nc1c2c(nc3ccc(Br)cc13)CC(c1ccccc1)CC2=O` (centres undefined), the growth with SR leukemia was 27.1%; in the test on RPMI-8226 leukemia it was 17.8%; in the test on OVCAR-8 ovarian, 44.7%; in the test with OVCAR-5 ovarian, 49.2%; in the test on OVCAR-4 ovarian, 68.7%; in the test with SK-OV-3 ovarian it was 63.6%. Also, the growth in the test with IGROV1 ovarian is 36.7%; in the test on OVCAR-3 ovarian it was 14.7%; with HS 578T breast, 30.9%; with NCI/ADR-RES ovarian, 11%; in the test with T-47D breast it was 43.1%; with BT-549 breast, 42.9%. Further, the growth with MDA-MB-435 melanoma was -43.4% (active); in the test with SW-620 colon, 26.1%; in the test on MCF7 breast, 21.1%; in the test on HCT-116 colon, 31.9%; in the test on HCC-2998 colon, 62.9%; with KM12 colon it was 24.7%.

For the compound `O=C1/C(=C\C(Cl)=C/c2ccc([N+](=O)[O-])cc2)SC(=S)N1CCc1ccc(O)cc1`, the growth is 13.2% in the test with SR leukemia; -3.41% (active) in the test with RPMI-8226 leukemia; 13.3% in the test with OVCAR-8 ovarian; -33.9% (active) in the test on OVCAR-5 ovarian; 26.7% with OVCAR-4 ovarian; 31.8% in the test with SK-OV-3 ovarian. The growth in the test with IGROV1 ovarian was -67.9% (active); in the test on OVCAR-3 ovarian, -53.6% (active); in the test on HS 578T breast, 31.2%; in the test on NCI/ADR-RES ovarian, 9% (active); with T-47D breast, -36.4% (active); with BT-549 breast, -51.8% (active). Further, the growth in the test on MDA-MB-435 melanoma was -1.96% (active); in the test on SW-620 colon, -30.1% (active); in the test on MCF7 breast, -73.4% (active); in the test with HCT-116 colon, -77.2% (active); in the test on HCC-2998 colon, -92.3% (active); in the test with KM12 colon, -50.5% (active).

In the case of `N#CC1c2ccccc2-c2ccccc2N1C(=O)c1ccccc1` (centres undefined), the growth in the test with SR leukemia was 65.2%; in the test on RPMI-8226 leukemia, 26.4%; in the test with OVCAR-8 ovarian, 22.3%; with OVCAR-5 ovarian, 41.8%; with OVCAR-4 ovarian, 38.1%; in the test with SK-OV-3 ovarian, 54.3%. Further, the growth with IGROV1 ovarian was 24.2%; in the test with OVCAR-3 ovarian, -8.36% (active); in the test with HS 578T breast, 7.52% (active); with NCI/ADR-RES ovarian, -47.4% (active); in the test with T-47D breast, 73.7%; in the test with BT-549 breast it was 21.5%. For the same compound, the growth was -13.6% (active) with MDA-MB-435 melanoma; 27.3% in the test on SW-620 colon; 22.3% with MCF7 breast; 6.83% (active) with HCT-116 colon; -46.1% (active) with HCC-2998 colon; 5.94% (active) in the test on KM12 colon.

In the case of `c1cnc2[nH]cc(-c3csc(-c4cn(CCCN5CCCCC5)c5ccccc45)n3)c2c1`, the growth with SR leukemia is -31.4% (active); in the test on RPMI-8226 leukemia, -26.8% (active); in the test on OVCAR-8 ovarian, 69.7%; in the test with OVCAR-5 ovarian, 92.5%; with OVCAR-4 ovarian, 75.7%; with SK-OV-3 ovarian, 94.2%. Besides, the growth with IGROV1 ovarian was 34.6%; in the test with OVCAR-3 ovarian it was 60.4%; with HS 578T breast, 73.3%; with NCI/ADR-RES ovarian, 68.1%; in the test on T-47D breast it was 63.1%; in the test on BT-549 breast, 90.9%. The growth with MDA-MB-435 melanoma was 1.72% (active); in the test with SW-620 colon, -47.4% (active); in the test on MCF7 breast it was 22.2%; with HCT-116 colon, 60.6%; in the test with HCC-2998 colon, 87.6%; with KM12 colon, 63.3%.

Take `c1csc(-c2nc(-c3cc4ccccc4c(N4CCOCC4)n3)cs2)c1`: the growth in the test on SR leukemia is 97.7%; in the test on RPMI-8226 leukemia, 106%; with OVCAR-8 ovarian, 102%; with OVCAR-5 ovarian, 124%; in the test with OVCAR-4 ovarian it was 110%; in the test with SK-OV-3 ovarian, 99.5%. In addition, the growth in the test with IGROV1 ovarian is 86.3%; in the test with OVCAR-3 ovarian, 111%; in the test on HS 578T breast, 99.9%; in the test with NCI/ADR-RES ovarian it was 94.2%; in the test on T-47D breast it was 71.2%; with BT-549 breast, 103%. Also, the growth with MDA-MB-435 melanoma was 38%; with SW-620 colon, 97.2%; in the test on MCF7 breast it was 80.5%; in the test with HCT-116 colon, 100%; with HCC-2998 colon, 103%; in the test with KM12 colon, 99.7%.

Turning to `CC1(C)CC[C@]2(C(=O)NCCNCCN)CC[C@]3(C)C(=CC[C@@H]4[C@@]5(C)CCC(=O)C(C)(C)[C@@H]5CC[C@]43C)[C@@H]2C1`, the growth with SR leukemia is -45.6% (active); with RPMI-8226 leukemia it was -19.9% (active); in the test on OVCAR-8 ovarian, 21.4%; with OVCAR-5 ovarian, 106%; in the test on OVCAR-4 ovarian it was 65.3%; in the test on SK-OV-3 ovarian it was 89.9%. The growth was 23.8% in the test on IGROV1 ovarian; -27.2% (active) with OVCAR-3 ovarian; 79% with HS 578T breast; 93.2% in the test on NCI/ADR-RES ovarian; -71.1% (active) in the test on T-47D breast; 83.5% in the test on BT-549 breast. The growth with MDA-MB-435 melanoma was 61%; in the test with SW-620 colon, -78.4% (active); with MCF7 breast it was -23.8% (active); with HCT-116 colon, -54% (active); in the test with HCC-2998 colon it was 24.5%; with KM12 colon, 9.99% (active).

For the compound `Nc1ccc(Cl)cn1`, the growth was 113% in the test with SR leukemia; 101% in the test with RPMI-8226 leukemia; 101% in the test with OVCAR-8 ovarian; 101% in the test on OVCAR-5 ovarian; 97.4% with OVCAR-4 ovarian; 93.6% in the test with SK-OV-3 ovarian. The growth in the test with IGROV1 ovarian is 104%; in the test on OVCAR-3 ovarian it was 106%; in the test on HS 578T breast it was 99.7%; in the test on NCI/ADR-RES ovarian, 98.7%; with T-47D breast, 86.7%; in the test on BT-549 breast it was 104%. Moreover, the growth was 106% with MDA-MB-435 melanoma; 102% with SW-620 colon; 94.7% in the test with MCF7 breast; 95.4% with HCT-116 colon; 113% in the test with HCC-2998 colon; 100% with KM12 colon.

On to `Cc1cc2nc3c4cc(O)ccc4n(CCN(C)C)c3nc2cc1C`, for which the growth in the test with SR leukemia is 8.05% (active); in the test with RPMI-8226 leukemia, -11.2% (active); in the test on OVCAR-8 ovarian, -18.6% (active); with OVCAR-5 ovarian, -11.6% (active); in the test with OVCAR-4 ovarian, 4.91% (active); in the test on SK-OV-3 ovarian, -2.47% (active). Also, the growth in the test with IGROV1 ovarian is -26.4% (active); in the test with OVCAR-3 ovarian it was 3.66% (active); with HS 578T breast, 14.1%; with NCI/ADR-RES ovarian, -40.2% (active); in the test with T-47D breast, 4.84% (active); in the test on BT-549 breast, 15.8%. The growth was 3.8% (active) in the test with MDA-MB-435 melanoma; 3.53% (active) in the test on SW-620 colon; -10.1% (active) with MCF7 breast; -0.74% (active) with HCT-116 colon; -22.5% (active) in the test on HCC-2998 colon; 10.2% with KM12 colon.

These data come from PubChem BioAssay (NCI).
